PubChem BioAssay (NCI)
About 83,000 compounds went through this panel and 20% of them were active in at least one assay; those are over-represented in the sample as a whole.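 Negative percent growth values reflect cell death: -40 means 40% of the cells present at the start died, and -100 means all died.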 A number with no mark means an inactive call. Calls of active or inactive are those of the source. How the source made its calls: active means growth percent below 10; inactive means the rest.

What was measured:
Assay in all cases: NCI-60 one-dose screen, 48 h (100 = growth as untreated, 0 = no growth, -100 = all killed)
Settings in all cases: 10 µM unless noted
NCI-H23 lung = system: NCI-H23 lung
NCI-H322M lung = system: NCI-H322M lung
HOP-62 NSCLC = system: HOP-62 NSCLC
NCI-H460 lung = system: NCI-H460 lung
HOP-92 NSCLC = system: HOP-92 NSCLC
NCI-H522 lung = system: NCI-H522 lung
A549/ATCC NSCLC = system: A549/ATCC NSCLC
786-0 renal = system: 786-0 renal
COLO 205 colon = system: COLO 205 colon
DU-145 prostate = system: DU-145 prostate
K-562 leukemia = system: K-562 leukemia
MALME-3M melanoma = system: MALME-3M melanoma
MDA-MB-231 breast = system: MDA-MB-231 breast
RXF 393 renal = system: RXF 393 renal
SF-268 CNS = system: SF-268 CNS
SF-295 CNS = system: SF-295 CNS
SF-539 CNS = system: SF-539 CNS
UACC-257 melanoma = system: UACC-257 melanoma
M14 melanoma = system: M14 melanoma
HCT-15 colon = system: HCT-15 colon

SMILES | growth (NCI-H23 lung) | growth (NCI-H322M lung) | growth (HOP-62 NSCLC) | growth (NCI-H460 lung) | growth (HOP-92 NSCLC) | growth (NCI-H522 lung) | growth (A549/ATCC NSCLC) | growth (786-0 renal) | growth (COLO 205 colon) | growth (DU-145 prostate) | growth (K-562 leukemia) | growth (MALME-3M melanoma) | growth (MDA-MB-231 breast) | growth (RXF 393 renal) | growth (SF-268 CNS) | growth (SF-295 CNS) | growth (SF-539 CNS) | growth (UACC-257 melanoma) | growth (M14 melanoma) | growth (HCT-15 colon)
CC1=C(C(=O)OCC2CCN(C(=O)OC(C)(C)C)CC2)[C@H](c2cccc(C#N)c2)C2=C(CC(C)(C)CC2=O)N1 | 65.7% | 68.4% | 70.3% | 12.8% | 86.3% | 8.74% (active) | 46.1% | 62.8% | 50.9% | 52.5% | 24.3% | 66.1% | 59.7% | 83.2% | 52.5% | 40.5% | 48% | 70% | 50.4% | 23.7%
COc1ccc(N(C)c2nc(N)nc3sc4c(c23)CCCC4)cc1 | 19.3% | 52.6% | 28.3% | 3.58% (active) | 36.5% | -13.7% (active) | 15.4% | 26.4% | -60.3% (active) | 0.729% (active) | 7.85% (active) | 50.1% | 25.5% | 46.6% | 30% | 14.5% | -6.54% (active) | 39% | 1.13% (active) | 4.87% (active)
Nc1nonc1-n1nncc1-c1cccnc1 | 102% | 101% | 110% | 111% | 99.8% | 112% | 94.7% | 104% | 114% | 112% | 105% | 96.1% | 111% | 115% | 106% | 98.2% | 102% | 112% | 104% | 101%
CN=c1ccc2nc3ccc(N)cc3sc-2c1 | 13.3% | 42% | 29% | 27.6% | 53.5% | 10.5% | 9.37% (active) | 48.8% | 1.63% (active) | 75.3% | 20.7% | -22.9% (active) | 7.68% (active) | 49.9% | 16.1% | -43.1% (active) | 12% | -19.3% (active) | 9.39% (active) | 30.3%
COc1cc(C(C)n2cc(-c3ccccc3)nn2)ccc1OC1CCCC1 (stereo not given) | 45.4% | 78% | 52.7% | 74.1% | 54.7% | 51.2% | 61.3% | 72.7% | 91.8% | 85.6% | 34% | 63.7% | 76% | 83.1% | 72% | 47.1% | 69.3% | 55.4% | 82.8% | 62.2%
CN1C(=O)N(C)C2C1NN=c1s/c(=C\c3ccc([N+](=O)[O-])cc3)c(=O)n12 (stereo not given) | 87.3% | 85.4% | 68.9% | 32% | 77.6% | 43.6% | 59.9% | 64.4% | 56.7% | 77.4% | 22% | 65.9% | 75.1% | 78.6% | 77.1% | 40.8% | 54.7% | 63.6% | 51.2% | 37.6%
O=C(NC1C(O)OC(CO)C(O)C1O)NS(=O)(=O)c1ccc(Cl)cc1 (stereo not given) | 104% | 99.5% | 92.9% | 104% | 101% | 100% | 109% | 104% | 114% | 108% | 108% | 104% | 103% | 115% | 98.7% | 103% | 101% | 104% | 102% | 102%
S=C1CCCC(=S)N1 | 101% | 107% | 88% | 106% | 105% | 96.6% | 98.3% | 107% | 115% | 111% | 104% | 106% | 113% | 104% | 99.1% | 104% | 100% | 94.6% | 105% | 101%
CCOC(=O)C1(Cc2ccccc2)CCN(Cc2cccc(OC)c2O)CC1 | 18.3% | 20.3% | 12.9% | -13% (active) | 30.6% | 17.1% | 2.47% (active) | 6.33% (active) | 10.2% | 10.8% | 8.73% (active) | 12% | 22.1% | -13.9% (active) | 5.65% (active) | -22.2% (active) | 5.93% (active) | -4.96% (active) | 2.78% (active) | 24%
CCOC(=O)c1cnc2c(C)cccc2c1Nc1ccc(C(C)=O)cc1 | 32.1% | 42.7% | -76.6% (active) | -68.6% (active) | -1.13% (active) | -78.5% (active) | -60.9% (active) | 8.84% (active) | -91.5% (active) | 22% | -21.5% (active) | -81% (active) | 11.2% | -54.5% (active) | 43.5% | -82.2% (active) | -44.9% (active) | -58.4% (active) | -67.6% (active) | 0.0229% (active)
Cc1ccc(NCCNCC(O)CO)c2c(=O)c3ccccc3sc12 (stereo not given) | 29.6% | 25.1% | 20.3% | -66.3% (active) | -2.88% (active) | 26.6% | -2.08% (active) | 27.1% | -87.2% (active) | 11.9% | -13.4% (active) | -12.4% (active) | -15.9% (active) | 13.8% | 29.3% | 25.4% | 47.3% | 6.52% (active) | -71% (active) | -37.2% (active)
O=c1oc2ccc(F)cc2c(=O)n1-c1ccc(Br)cc1F | 1.49% (active) | 6.65% (active) | -0.164% (active) | 4.13% (active) | -15.2% (active) | -17.9% (active) | 4.2% (active) | 2.85% (active) | 27.7% | 14.5% | 6.75% (active) | -23% (active) | -22% (active) | -0.594% (active) | 11.2% | -50.6% (active) | 2.6% (active) | -17.4% (active) | -2.25% (active) | 2.89% (active)
Cc1cc2c(c(C)c1Cl)C(=O)/C(=C/c1ccco1)O2 | 87.9% | 99.2% | 96.7% | 94.7% | 129% | 85.3% | 103% | 105% | 113% | 103% | 98.5% | 102% | 82.3% | 124% | 109% | 109% | 101% | 97.4% | 93.2% | 70.8%
O=C(Nc1ccc(F)c(Cl)c1)Nc1ccc(Cl)c(Cl)c1 | 86.1% | 102% | 74.2% | 76.9% | 65.1% | 66.4% | 71.8% | 87.2% | 89% | 88.4% | 15.4% | 57.5% | 76% | 72.8% | 88.1% | 36.6% | 80.3% | 84.1% | 53.6% | 53.1%
COc1ccc(CCN2C(=O)/C(=C/c3ccc(C4Oc5ccccc5C5CC(c6cccc(OC)c6)=NN54)cc3)SC2=S)cc1 (stereo not given) | 99.8% | 103% | 100% | 101% | 96.2% | 90.3% | 103% | 105% | 107% | 101% | 105% | 97.8% | 101% | 107% | 94.4% | 97.7% | 95.4% | 101% | 97.1% | 102%
Cc1nc2ccccc2c(/C=C/c2ccc(F)cc2)c1C(N)=O | 101% | 110% | 95.2% | 108% | 105% | 94.3% | 97.7% | 99.8% | 114% | 105% | 95.8% | 105% | 92% | 106% | 96.4% | 102% | 102% | 99.9% | 103% | 108%
